# Laboratory results reported in the supplement of paper PMC10037445.
# The full ranking holds about 2,900 compounds; the median of “NF-kB SEAP reporter activity, fold change vs agonist alone” is about 0.99, and the highest 2% start at about 2.6. The list comes from a sample in which the highest values are over-represented; it also holds similar structures and randomly drawn compounds.
# Assays:
# RAW-Dual [1] = experiment: NF-kB SEAP reporter activity, fold change vs agonist alone; higher = enhanced NF-kB activity
# Method in brief: (§1)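 After 50 nL of library stock was delivered by pin tool to RAW-Dual macrophages (50,000 cells/well, DMEM, 384-well plates), a PRR agonist was added 1 h later and the plates were kept at 37 °C, 5% CO2. Twenty hours later, IRF was read from supernatant by QuantiLuc luminescence and NF-κB by QuantiBlue absorbance at 620 nm. Reporter activity is stated as fold change over agonist-alone wells. Wells with IncuCyte confluency under 70% of agonist controls in both mask sets were counted as cytotoxic.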
# RAW-Dual [2] = experiment: NF-kB SEAP reporter activity, fold change vs agonist alone; cytotoxicity flag (confluency mask): cytotoxic (confluency <70% of control); library stock concentration (final ~1000-fold dilution): 10 mM; higher = enhanced NF-kB activity
# Method in brief: as §1
# RAW-Dual [3] = experiment: NF-kB SEAP reporter activity, fold change vs agonist alone; cytotoxicity flag (confluency mask): not cytotoxic; library stock concentration (final ~1000-fold dilution): 10 mM; higher = enhanced NF-kB activity
# Method in brief: as §1
# RAW-Dual [4] = experiment: NF-kB SEAP reporter activity, fold change vs agonist alone; cytotoxicity flag (confluency mask): not cytotoxic; library stock concentration (final ~1000-fold dilution): 2 mM; higher = enhanced NF-kB activity
# Method in brief: as §1
# [5] = library stock concentration (final ~1000-fold dilution): 10 mM, cytotoxicity flag (confluency mask): cytotoxic (confluency <70% of control), agonist: Imiquimod (TLR7) […]
# [6] = library stock concentration (final ~1000-fold dilution): 10 mM, cytotoxicity flag (confluency mask): cytotoxic (confluency <70% of control), agonist: MPLA (TLR4) […]
# [7] = agonist: ODN 1826 (TLR9) 0.5 ug/mL
# [8] = agonist: Pam2CSK4 (TLR2/6) 0.1 ug/mL
# [9] = agonist: Pam3CSK4 (TLR2/1) 0.1 ug/mL
# [10] = library stock concentration (final ~1000-fold dilution): 10 mM, cytotoxicity flag (confluency mask): not cytotoxic, agonist: Imiquimod (TLR7) […]
# [11] = library stock concentration (final ~1000-fold dilution): 10 mM, cytotoxicity flag (confluency mask): not cytotoxic, agonist: MPLA (TLR4) […]
smiles,measurement,setting,value
CC(C)(C)c1cc(C=C(C#N)C#N)cc(Br)c1O,NF-kB SEAP reporter activity,RAW-Dual [1]; [5],2.04
same,NF-kB SEAP reporter activity,RAW-Dual [1]; [6],2.25
same,NF-kB SEAP reporter activity,RAW-Dual [2]; agonist: LPS (TLR4) 0.1 ug/mL,2.48
same,NF-kB SEAP reporter activity,RAW-Dual [2]; [7],1.29
same,NF-kB SEAP reporter activity,RAW-Dual [2]; [8],0.571
same,NF-kB SEAP reporter activity,RAW-Dual [2]; [9],0.667
N#CC(C#N)=Cc1ccc(O)c(O)c1,NF-kB SEAP reporter activity,RAW-Dual [1]; [10],0.89
same,NF-kB SEAP reporter activity,RAW-Dual [1]; [11],1.33
same,NF-kB SEAP reporter activity,RAW-Dual [3]; agonist: LPS (TLR4) 0.1 ug/mL,1.19
same,NF-kB SEAP reporter activity,RAW-Dual [3]; [7],0.619
same,NF-kB SEAP reporter activity,RAW-Dual [3]; [8],0.821
same,NF-kB SEAP reporter activity,RAW-Dual [3]; [9],0.937
CC(C)(C)c1cc(C=C(C#N)C#N)cc(C(C)(C)C)c1O,NF-kB SEAP reporter activity,RAW-Dual [1]; [5],1.7
same,NF-kB SEAP reporter activity,RAW-Dual [1]; [6],2.56
same,NF-kB SEAP reporter activity,RAW-Dual [2]; agonist: LPS (TLR4) 0.1 ug/mL,5.32
same,NF-kB SEAP reporter activity,RAW-Dual [2]; [7],1.32
same,NF-kB SEAP reporter activity,RAW-Dual [2]; [8],0.729
same,NF-kB SEAP reporter activity,RAW-Dual [2]; [9],1.48
CN1C(=O)C23CC4(C56CC78SSC(CO)(C(=O)N7C5Nc5ccccc56)N(C)C8=O)c5ccccc5NC4N2C(=O)C1(CO)SS3 (stereo not drawn),NF-kB SEAP reporter activity,RAW-Dual [1]; [5],0.117
same,NF-kB SEAP reporter activity,RAW-Dual [1]; [6],0.183
same,NF-kB SEAP reporter activity,RAW-Dual [2]; agonist: LPS (TLR4) 0.1 ug/mL,0.372
same,NF-kB SEAP reporter activity,RAW-Dual [2]; [7],0.141
same,NF-kB SEAP reporter activity,RAW-Dual [2]; [8],0.0829
same,NF-kB SEAP reporter activity,RAW-Dual [2]; [9],0.196
CCC1(O)C(=O)OCc2c1cc1n(c2=O)Cc2cc3ccccc3nc2-1 (stereo not drawn),NF-kB SEAP reporter activity,"RAW-Dual [1]; library stock concentration (final ~1000-fold dilution): 2 mM, cytotoxicity flag (confluency mask): not cytotoxic, agonist: Imiquimod (TLR7) […]",1.45
same,NF-kB SEAP reporter activity,"RAW-Dual [1]; library stock concentration (final ~1000-fold dilution): 2 mM, cytotoxicity flag (confluency mask): not cytotoxic, agonist: MPLA (TLR4) […]",1.83
same,NF-kB SEAP reporter activity,RAW-Dual [4]; agonist: LPS (TLR4) 0.1 ug/mL,4.12
same,NF-kB SEAP reporter activity,RAW-Dual [4]; [7],1.47
same,NF-kB SEAP reporter activity,RAW-Dual [4]; [8],1.05
same,NF-kB SEAP reporter activity,RAW-Dual [4]; [9],1.74
CCc1c2c(nc3ccccc13)-c1cc3c(c(=O)n1C2)COC(=O)C3(O)CC (stereo not drawn),NF-kB SEAP reporter activity,RAW-Dual [1]; [6],1.62
same,NF-kB SEAP reporter activity,RAW-Dual [2]; agonist: LPS (TLR4) 0.1 ug/mL,0.384
same,NF-kB SEAP reporter activity,RAW-Dual [2]; [7],2.29
same,NF-kB SEAP reporter activity,RAW-Dual [2]; [8],0.788
same,NF-kB SEAP reporter activity,RAW-Dual [2]; [9],0.641
C=CC1CN2CCC3(C(=O)Nc4ccccc43)C2CC1/C(=C\OC)C(=O)OC (stereo not drawn),NF-kB SEAP reporter activity,RAW-Dual [1]; [10],0.91
same,NF-kB SEAP reporter activity,RAW-Dual [1]; [11],1.1
same,NF-kB SEAP reporter activity,RAW-Dual [3]; agonist: LPS (TLR4) 0.1 ug/mL,0.951
same,NF-kB SEAP reporter activity,RAW-Dual [3]; [7],0.904
same,NF-kB SEAP reporter activity,RAW-Dual [3]; [8],0.882
same,NF-kB SEAP reporter activity,RAW-Dual [3]; [9],0.928
CC(=O)O.Cc1cc2c(C(C)C)c(O)c(O)c(C=O)c2c(O)c1-c1c(C)cc2c(C(C)C)c(O)c(O)c(C=O)c2c1O,NF-kB SEAP reporter activity,RAW-Dual [1]; [10],0.906
same,NF-kB SEAP reporter activity,RAW-Dual [1]; [11],0.963
same,NF-kB SEAP reporter activity,RAW-Dual [3]; agonist: LPS (TLR4) 0.1 ug/mL,3.69
same,NF-kB SEAP reporter activity,RAW-Dual [3]; [7],0.908
same,NF-kB SEAP reporter activity,RAW-Dual [3]; [8],1.15
same,NF-kB SEAP reporter activity,RAW-Dual [3]; [9],1.2
CC[C@H]1CN2CC[C@]3(C(=O)Nc4ccccc43)[C@@H]2C[C@@H]1/C(=C\OC)C(=O)OC,NF-kB SEAP reporter activity,RAW-Dual [1]; [10],0.86
same,NF-kB SEAP reporter activity,RAW-Dual [1]; [11],1.04
same,NF-kB SEAP reporter activity,RAW-Dual [3]; agonist: LPS (TLR4) 0.1 ug/mL,1.21
same,NF-kB SEAP reporter activity,RAW-Dual [3]; [7],1.05
same,NF-kB SEAP reporter activity,RAW-Dual [3]; [8],0.949
same,NF-kB SEAP reporter activity,RAW-Dual [3]; [9],1.03
COc1cc2c(c(OC)c1OC)-c1ccc(OC)c(=O)cc1C(NC(C)=O)CC2 (stereo not drawn),NF-kB SEAP reporter activity,RAW-Dual [1]; [10],2.62
same,NF-kB SEAP reporter activity,RAW-Dual [1]; [11],1.98
same,NF-kB SEAP reporter activity,RAW-Dual [3]; agonist: LPS (TLR4) 0.1 ug/mL,4.93
same,NF-kB SEAP reporter activity,RAW-Dual [3]; [7],3.47
same,NF-kB SEAP reporter activity,RAW-Dual [3]; [8],2.44
same,NF-kB SEAP reporter activity,RAW-Dual [3]; [9],2.52
CN1C2CCC1CC(OC(=O)C(CO)c1ccccc1)C2.CN1C2CCC1CC(OC(=O)C(CO)c1ccccc1)C2.O.O=S(=O)(O)O (stereo not drawn),NF-kB SEAP reporter activity,RAW-Dual [1]; [10],0.838
same,NF-kB SEAP reporter activity,RAW-Dual [1]; [11],0.986
same,NF-kB SEAP reporter activity,RAW-Dual [3]; agonist: LPS (TLR4) 0.1 ug/mL,0.923
same,NF-kB SEAP reporter activity,RAW-Dual [3]; [7],0.83
same,NF-kB SEAP reporter activity,RAW-Dual [3]; [8],0.79
same,NF-kB SEAP reporter activity,RAW-Dual [3]; [9],1.05
CC12CCC3C(CCC4=C(O)C(=O)CCC43C)C1CCC2=O (stereo not drawn),NF-kB SEAP reporter activity,RAW-Dual [1]; [10],0.986
same,NF-kB SEAP reporter activity,RAW-Dual [1]; [11],1.01
same,NF-kB SEAP reporter activity,RAW-Dual [3]; agonist: LPS (TLR4) 0.1 ug/mL,1.17
same,NF-kB SEAP reporter activity,RAW-Dual [3]; [7],1.21
same,NF-kB SEAP reporter activity,RAW-Dual [3]; [8],1.07
same,NF-kB SEAP reporter activity,RAW-Dual [3]; [9],1.23
Nc1ncnc2c1ccn2C1OC(CO)C(O)C1O (stereo not drawn),NF-kB SEAP reporter activity,RAW-Dual [1]; [5],0.147
same,NF-kB SEAP reporter activity,RAW-Dual [1]; [6],0.247
same,NF-kB SEAP reporter activity,RAW-Dual [2]; agonist: LPS (TLR4) 0.1 ug/mL,0.531
same,NF-kB SEAP reporter activity,RAW-Dual [2]; [7],0.19
same,NF-kB SEAP reporter activity,RAW-Dual [2]; [8],0.0753
same,NF-kB SEAP reporter activity,RAW-Dual [2]; [9],0.156
Cl.NCCc1ccc(S(=O)(=O)F)cc1,NF-kB SEAP reporter activity,RAW-Dual [1]; [10],1.07
same,NF-kB SEAP reporter activity,RAW-Dual [1]; [11],1.23
same,NF-kB SEAP reporter activity,RAW-Dual [3]; agonist: LPS (TLR4) 0.1 ug/mL,1.6
same,NF-kB SEAP reporter activity,RAW-Dual [3]; [7],1.01
same,NF-kB SEAP reporter activity,RAW-Dual [3]; [8],1.03
same,NF-kB SEAP reporter activity,RAW-Dual [3]; [9],1.9
